Results published in PubChem BioAssay (NCATS).
Inconclusive results are not listed. A number with no mark means an inactive call. Active and inactive are the calls of the source. Calls come from the whole dose curve; as a rule, active = well fitted inhibition curve with a large enough effect; inconclusive = small, poorly fitted or top-dose-only effect; inactive = flat fitted curve, though single readings scatter.

Target: Calcium and integrin-binding protein 1 (Homo sapiens) (UniProt Q99828)
Experiment: Primary qHTS for Identification of Calcium Integrin Binding Protein 1 (CIB1) Competitor (AID 1508620);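 note: GST tagged CIB1 binding a fluorescein labelled alphaIIb integrin peptide tracer; top concentration of the series differs between compounds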
Conditions: CIB1-GST / FITC-alphaIIb peptide fluorescence polarization; series mostly up to 114 µM; activity change, negative = inhibition: at the top concentration
Text: Assay Provider: Ulhas P. Naik, PhD Sidney Kimmel Medical College Thomas Jefferson University, Philadelphia, PA Primary function of platelets is to maintain hemostasis. At the site of vascular injury, platelets adhere to adhesive proteins such as collagen and von Willebrand factor. Adherent platelets are activated and generate soluble platelet agonists such as thrombin, ADP and thromboxane A2. Following exposure of circulating platelets to these agonists, results in platelet shape change, granule secretion and activation of platelet integrin alphaIIb-beta3. Ligand binding to activated integrin alphaIIb-beta3 triggers outside-in signaling, leading to platelet aggregation, stabilization of platelet plug, and clot retraction. Upon atherosclerotic plaque rupture also causes platelet plug formation, which underlies a number of cardiovascular diseases such as myocardial infraction and stroke. A number of anti-platelet drugs such as aspirin, clopidogrel, prasugrel, vorapaxar, and eptifibatide are currently available to prevent the thrombotic complications. However, these anti-platelet agents have several limitations including inherent variability in individual responses, developing resistance, and serious bleeding side effects. For these reasons they are not suitable for long-term protection. Based on the experiences with current anti-platelet drugs, it appears that the most useful therapeutic approach is to intersect the secondary responses such as integrin outside-in signaling or recruitment of platelets by TxA2 and secreted ADP. Compounds, which can largely preserve the primary hemostatic function of platelets but inhibit secondary response will be most desired therapeutic agents for treatment of cardiovascular disease. CIB1 is a calcium integrin binding protein, which specifically interact with the alphaIIb subunit of integrin alphaIIb-beta3. Binding of CIB1 to alphaIIb regulates the outside-in signaling in platelets, which is needed for thrombus stabilization and thrombus growth. […] Therefore, we propose that discovery of a small molecule that can prevent the association of CIB1 and alphaIIb-beta3 will be a potential anti-platelet agent that can block the thrombus formation without undue effect on hemostasis. Reference: [1] Naik MU, Nigam A, Manrai P, et al. CIB1 deficiency results in impaired thrombosis: the potential role of CIB1 in outside-in signaling through integrin alpha IIb beta 3. J Thromb Haemost.
PROTOCOL TABLES SEQUENCE No. (1, 2, 3, etc.); […] (e.g., Cells, Incubation, Reagent, etc.); VALUE and DESCRIPTION. 1; Reagent; 3 uL; Protein or buffer (4/3x) 2; Compound; 46 nL; Control inhibitor / compound library 3; Time; 15 min; Room temperature incubation 4; Reagent; 1 uL; Fluorescent labeled peptide (4x) 5; Time; 1000 rpm; Centrifuge 6; Time; 15 min; Room temperature incubation 7; Detection; Ex 480/ Em 540; ViewLux Fluorescence Read NOTES (numbers refer to sequence above) 1; Protein Mixture: C1B1-GST (final concentrations of 1 uM). […] 3; Room temperature incubation. 4; Fluorescent Labeled Peptide: FITC-aIIb (final concentration of 100 nM). Sequence of alphaIIb peptide: Acetyl-[…]-FITC (purity is 95.83%). 5; Centrifuge 1000 rpm (164 g) for 15 seconds. 6; Room temperature incubation. 7; ViewLux Fluorescent Polization Read: excitation = 480(20) / emission = 540(25) S and P; FITC Dichroic mirror.
% is set by controls: 0 for no effect and ±100 for the full control effect.

Calcium and integrin-binding protein 1 (Homo sapiens), sequence (Q99828 whole entry, looked up): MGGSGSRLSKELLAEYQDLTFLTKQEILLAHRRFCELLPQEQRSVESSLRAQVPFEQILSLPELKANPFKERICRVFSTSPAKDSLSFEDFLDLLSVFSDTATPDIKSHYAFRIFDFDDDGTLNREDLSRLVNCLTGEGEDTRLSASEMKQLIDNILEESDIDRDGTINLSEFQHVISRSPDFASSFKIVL

Compound | activity change, negative = inhibition | Potency
C[C@]12CC[C@H]3[C@@H](CCC4=CC(=O)CC[C@@H]43)[C@@H]1CC[C@@H]2O | 7.04% | –
COc1ccc2c3c1O[C@H]1[C@@H](O)C=C[C@H]4[C@@H](C2)N(C)CC[C@@]341 | 1.05% [at 228 µM] | –
CCN1CCCC1CNC(=O)C(O)(c1ccccc1)c1ccccc1 (stereo not given) | -3.29% | –
c1ccc2c(c1)Sc1ccccc1N2CC1CN2CCC1CC2 (stereo not given) | -5.34% | –
Cc1nc2ccccc2c(=O)n1-c1ccccc1Cl | 0.118% [at 228 µM] | –
Cc1nnc2n1-c1sc(CCc3ccc(CC(C)C)cc3)cc1C(c1ccccc1Cl)=NC2C (stereo not given) | -3.95% | –
CC(CC(C(N)=O)(c1ccccc1)c1ccccc1)N(C)C (stereo not given) | -0.29% | –
COc1cc(CC(C)N)cc2c1OCO2 (stereo not given) | -0.132% [at 228 µM] | –
C#C[C@]1(O)C=C[C@H]2[C@@H]3CCC4=CC(=O)CC[C@@H]4[C@H]3CC[C@@]21CC | 3.94% | –
COc1cc(N)c(Cl)cc1C(=O)NC1CN2CCC1CC2 (stereo not given) | 4.71% | –
COc1ccc2c(C(=O)c3ccc(Cl)cc3)c(C)n(CC(=O)O)c2c1 | 1.5% | –
CCCCC1C(=O)NC(=O)N(C2CCCCC2)C1=O (stereo not given) | -2.11% | –
C[C@]12CC[C@H]3[C@@H](CC=C4C[C@@H](O)CC[C@@]43C)[C@@H]1CC[C@@H]2O | 6.64% | –
CC(C)(C)OC(=O)c1ncn2c1[C@@H]1CCCN1C(=O)c1c(Br)cccc1-2 | 0.937% | –
C[C@@H]1CN(C2CCC(C#N)(c3ccc(F)cc3)CC2)CC[C@]1(C(=O)O)c1ccccc1 (stereo not given in full) | 2.93% | –
Cc1ccc(N=CN(C)C=Nc2ccc(C)cc2C)c(C)c1 | 3.95% | –
O=C1NCN(c2ccccc2)C12CCN(CCCOc1ccc(F)cc1)CC2 | 8.19% | –
ClCc1cccc(Cl)c1 | -1.94% | –
C[C@H](CN1CCOCC1)C(C(=O)N1CCCC1)(c1ccccc1)c1ccccc1 | -1.39% [at 228 µM] | –
O=C(O)c1nn(Cc2ccc(Cl)cc2Cl)c2ccccc12 | – | inactive

Compound | activity change, negative = inhibition | Potency
COCC(=O)N(c1c(C)cccc1C)C(C)C(=O)OC (stereo not given) | -0.3% | –
C[C@]12CC[C@H](O)CC1=CC[C@@H]1[C@@H]2CC[C@]2(C)C(=O)CC[C@@H]12 | – | inactive
Nc1ccc(Cl)cc1C(=O)c1ccccc1F | -2.11% | –
COc1ccc(OC)c(CC(C)N)c1 (stereo not given) | -1.51% [at 228 µM] | –
NC(=O)OCCCc1ccccc1 | -2.62% | –
CC1N=C(N)OC1c1ccccc1 (stereo not given) | -4.43% [at 228 µM] | –
Oc1ccc2[nH]cc(CCCCN3CC=C(c4ccccc4)CC3)c2c1 | -0.752% | –
CCC1(c2cccc(O)c2)CCCCN(C)C1 (stereo not given) | 5.96% | –
O=C(CCCCl)c1ccc(F)cc1 | 0.509% | –
CN1C(=O)CN=C(c2ccccc2)c2cc([N+](=O)[O-])ccc21 | 3.76% | –
CCNc1nc(Cl)nc(NCC)n1 | 0.649% | –
C[C@H](N)[C@H](O)c1ccc(O)c(O)c1 | 7.87% | –
CC(Cc1ccccc1)NCCCCl (stereo not given) | -1.11% | –
CCOC(=O)NC(O)C(Cl)(Cl)Cl (stereo not given) | 4.79% | –
C[C@@H]1O[C@@H](O[C@@H]2C=C3CC[C@@H]4[C@H](CC[C@]5(C)[C@@H](c6ccc(=O)oc6)CC[C@]45O)[C@@]3(C)CC2)[C@H](O)[C@H](O)[C@H]1O | 0.867% | –
CCN(CC)CCOC(=O)C(C)(c1ccccc1)c1ccccc1 | -3.39% | –
C[N+]1(C)[C@@H]2CC[C@H]1CC(OC(=O)C(CO)c1ccccc1)C2 (stereo not given in full) | 9.34% | –
CC(C(O)c1ccccc1)N(C)C/C=C/c1ccccc1 (stereo not given) | 2.22% | –
CN1C(=O)[C@@H](NC(=O)c2cc3ccccc3[nH]2)N=C(c2ccccc2)c2ccccc21 | 2.95% | –
Cc1nnc2n1-c1sc(CCC(=O)N3CCOCC3)cc1C(c1ccccc1Cl)=NC2 | -5.57% | –
